Screening data as filed in PubChem BioAssay.
A selection: hits, their analogues and other compounds. The true share with any hit is near 6%.
D1 antag: Antagonist of Human D 1 Dopamine Receptor: qHTS | D(1A) dopamine receptor (Homo sapiens), P21728 | HEK293 TREx D1 cells, calcium flux, dopamine EC80; stronger effect = lower value | activity change, negative = inhibition, % at 10 µM | 360,000 compounds, 3.2% hits; in the data active means activity change below about -30%
Target sequence (P21728 whole entry, looked up): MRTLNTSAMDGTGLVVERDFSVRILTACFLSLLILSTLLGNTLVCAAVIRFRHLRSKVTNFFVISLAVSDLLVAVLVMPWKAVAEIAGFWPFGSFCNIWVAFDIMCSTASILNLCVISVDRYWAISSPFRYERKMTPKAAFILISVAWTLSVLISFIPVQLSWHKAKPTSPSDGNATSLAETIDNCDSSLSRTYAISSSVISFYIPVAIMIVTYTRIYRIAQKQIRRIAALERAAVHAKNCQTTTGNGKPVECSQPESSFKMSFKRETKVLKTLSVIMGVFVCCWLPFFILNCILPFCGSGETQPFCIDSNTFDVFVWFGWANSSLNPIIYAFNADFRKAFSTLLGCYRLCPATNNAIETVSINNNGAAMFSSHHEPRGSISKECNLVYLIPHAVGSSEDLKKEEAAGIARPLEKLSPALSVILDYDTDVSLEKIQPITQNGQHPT
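Compound effects on dopamine-evoked calcium signalling were measured in tetracycline-induced HEK293 Trex D1 cells. Dopamine at EC80 followed a 180 s compound pre-read, and fluorescence was tracked kinetically for 180 s more.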
DRD3 antagonist: qHTS of D3 Dopamine Receptor Antagonist: qHTS; D(3) dopamine receptor (Homo sapiens), P35462; D3R cells, DiscoveRx beta-arrestin luminescence, antagonist mode; stronger effect = lower value; max response, negative = inhibition, %; 360,000 compounds, 2.5% hits; AID 652054, 2013; in the data active means max response below about -50%; inconclusive means no clear call, values can overlap the other calls
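Cells plated overnight at 1500 cells/well, then exposed to library compounds with dopamine controls for 90 minutes at 37 degrees C. DiscoveRx reagent added for 30–60 minutes at room temperature; luminescence read, quantitative HTS format.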
D1 potentiator: Potentiators of Human D1 Dopamine Receptor: qHTS. potentiation, % at 10 µM. HEK293 TREx D1 cells, calcium flux, dopamine EC20 potentiation. D(1A) dopamine receptor (Homo sapiens), P21728. 360,000 compounds, 0.036% hits; in the data active means potentiation above about 30%
D1 ag: Allosteric Agonists of the Human D1 Dopamine Receptor: qHTS | D(1A) dopamine receptor (Homo sapiens), P21728 | HEK293 T-REx D1 cells, calcium flux, agonist mode | activation, % at 2 µM | 360,000 compounds, 1% hits | AID 504660, 2011; in the data active means activation above about 30%
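Tetracycline-induced HEK293 TREx D1 cells, force-coupled to calcium signalling, were dye-loaded with a no-wash calcium kit. Compound was pin-added after a 10 s baseline. Fluorescence was read kinetically at 1 cycle/s for 180 s, with calcium rises flagged as agonism.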
D3 ag: qHTS of D3 Dopamine Receptor Agonist: qHTS | D3R DiscoveRx beta-arrestin cells, luminescence, 90 min | max activation, % | 410,000 compounds, 0.58% hits; in the data active means max activation above about 30%
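Agonist mode: compounds and dopamine controls were applied to plated cells for 90 min at 37 degrees C after an overnight attachment at 1500 cells/well. Luminescent read-out followed 30 - 60 minutes at room temperature with DiscoveRx detection reagent.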
Numbers stand for hits; i = inactive; ? = inconclusive; nt = no result given.

SMILES	D1 antag	DRD3 antagonist	D1 potentiator	D1 ag	D3 ag
O=C(Nc1nc2ccccc2s1)c1ccc(S(=O)(=O)N2CCCC2)cc1	-46	nt	i	i	i
COc1ccc(-c2cn3nc(N4CCCC(C(=O)Nc5ccc(C)c(C)c5)C4)sc3n2)cc1 (stereo unspecified)	i	nt	i	i	i
Nc1nonc1C(=O)NCCNCc1cc(Br)ccc1OCc1ccc(F)cc1	-37	i	i	i	i
O=C(O)c1ccccc1NC(=S)NC(=O)c1sc2ccccc2c1Cl	i	i	i	i	i
CN(C/C=C/c1ccccc1)Cc1cccc2ccccc12	i	-100	i	i	i
COc1ccc(OC)c(N2C(=O)CC(Cc3cc(C)cc(C)c3)C2=O)c1 (stereo unspecified)	i	-191.7	i	i	i
Nc1nc(-c2ccc(Cl)cc2)nc(-c2ccc(Cl)cc2)n1	-35	i	i	i	i
O=C(COc1cc(F)ccc1[N+](=O)[O-])N1N=C(c2cccs2)CC1c1ccco1 (stereo unspecified)	i	-54.9	i	i	i
COc1ccc(S(=O)(=O)NCCSc2ccc(C)cc2)cc1OC	i	i	i	i	i
COc1ccc(-c2coc3c(C(=O)N4CCN(C)CC4)cccc23)c(C)c1	nt	-86.6	nt	nt	i
Cc1sc(N/N=C/c2cccnc2)nc1-c1ccc(Cl)cc1	-33	i	i	i	i
COc1ccc(C)cc1NC(=O)N1CCN(c2nnc(C)c3c(C)n(-c4ccccc4)nc23)CC1	i	nt	i	i	i
CC(C)(C)n1nc2c(c1NC(=O)c1cc(Cl)ccc1[N+](=O)[O-])CS(=O)(=O)C2	i	i	i	i	i
CC(C)(C(=O)N1CCC1(C)C(=O)Nc1ccccc1Br)c1ccccc1 (stereo unspecified)	nt	i	nt	nt	i
CC(C)c1ccc(CN(Cc2ccco2)c2cnc(S(C)(=O)=O)nc2C(=O)Nc2ccccc2)cc1	i	nt	i	i	i
Cc1ccccc1N1CCN(CCC(=O)Nc2ccc(F)cc2)CC1	i	-84	i	i	i
O=C(NCCN1CCOCC1)c1ccccc1N1C(=O)[C@@H]2Cc3c([nH]c4ccccc34)C(c3ccccc3)N2C1=O (stereo partly specified)	i	i	i	i	i
Nc1ccc2nc(-c3ccccc3)[nH]c2c1	i	i	i	i	i
O=C(Cn1c(-c2cccs2)cc2ccccc21)NCCCN1CCN(c2cccc(Cl)c2)CC1	i	nt	i	i	i
COc1ccc(C(C)(O)c2nc(-c3ccc(Cl)cc3)cs2)cc1 (stereo unspecified)	nt	i	nt	nt	i
O=C(N/N=C/c1c(F)cccc1Cl)c1ccc(Cn2cc(Br)cn2)o1	i	i	i	i	i
O=Cc1c(-c2ccccc2)cc2oc3ccccc3cc1-2	i	i	i	i	i
Cc1cccc2sc(N(Cc3cccnc3)C(=O)c3cccs3)nc12	nt	nt	i	i	i
Cc1cccc(-n2[nH]c3c4c(ccc3c2=O)C(=O)c2ccccc2C4=O)c1	i	-64	i	i	i
Cc1nnc(SCc2nc(-c3ccc(Cl)cc3)no2)n1-c1ccc(F)cc1	-33	nt	i	i	i
SMILES	D1 antag	DRD3 antagonist	D1 potentiator	D1 ag	D3 ag
O=C(OCC#CCSc1nnc(-c2cccc3ccccc23)s1)c1cccs1	i	nt	i	i	nt
CCCn1nnc(NC(=O)C(C)C)n1	i	i	i	i	i
COC(=O)c1cc(CSc2nc3ccc(C)cc3[nH]2)oc1C	-47.0	i	i	i	i
COc1ccccc1NC(=O)C(=O)Nc1ccccn1	i	-84	i	i	i
COc1cccc(OCC(=O)Nc2ccncc2)c1	i	i	i	i	i
NC[C@@H]1O[C@H](C23CC4CC(CC(C4)C2)C3)Cc2c1ccc(O)c2O	-78	i	i	118	88
O=C(CCN1CCCCCC1)Nc1ccc(F)c(F)c1	i	-62	i	i	i
COc1ccc(OC)c(/C=C/C(=O)N2C(=O)c3cccc(N)c3C2=O)c1	i	-64.8	i	i	i
O=c1c2ccccc2[nH]c(=S)n1CCCN1CCC(Cc2ccccc2)CC1	-31	-90	i	i	i
COC(=O)Cn1c(=NC(=O)c2nc3ccccc3s2)sc2cc(S(N)(=O)=O)ccc21	i	i	i	i	i
O=C(Nc1ccc(N2CCC(c3ccccc3)C2)c(C(=O)O)c1)c1ccc(Cl)cc1 (stereo unspecified)	i	nt	i	i	i
CCOc1ccccc1-c1c2cc(O)c(=O)cc-2oc2cc(O)c(O)cc12	i	-58.3	i	53.0	i
Cc1ccccc1NC(=O)N1CCNC(=O)C1CC(=O)Nc1cc(Cl)ccc1Cl (stereo unspecified)	i	i	i	i	i
CCOc1ccccc1NC(=O)CSc1ccc2nc(-c3ccccc3)cn2n1	i	nt	i	i	i
O=C(CCC(=O)N1CCOc2ccc(Cl)cc21)NCCCN1CCN(Cc2ccccc2)CC1	i	-59.7	i	i	i
Cn1nnnc1Sc1ncnc2scc(-c3ccc4ccccc4c3)c12	i	nt	i	i	nt
NC(=O)CSc1nnc(-c2ccco2)n1-c1ccc(F)cc1	nt	i	nt	nt	i
COc1ccc(NC(=O)C(=O)N/N=C(\C)CC(=O)Nc2ccccn2)c(OC)c1	i	i	i	i	i
CCOc1cc(C(=O)NCc2ccncc2)cc(OCC)c1OCC	i	-100.2	i	i	i
O=C(NCc1cccnc1)Nc1ccc(Cl)c(Cl)c1	-46	i	i	i	i
CC1(C(=O)NS(=O)(=O)Cc2ccccc2C(F)(F)F)CCN1C(=O)c1cccc(F)c1 (stereo unspecified)	nt	i	nt	nt	i
O=C1CC(c2ccccc2F)C2=C(COC2=O)N1 (stereo unspecified)	i	i	i	i	i
O=c1oc2ccccc2c(Cl)c1CN1CCCCC1	i	-76.3	i	i	i
CC(C)C[C@H]1CNC(=S)N1CC1CCN(CCCC2CCCCC2)CC1	nt	-100.7	nt	nt	i
O=C(CN1CCN(Cc2ccc(F)cc2Cl)C1=O)NCCCN1CCOCC1	i	i	i	i	i
SMILES	D1 antag	DRD3 antagonist	D1 potentiator	D1 ag	D3 ag
CCOc1ccc(Cl)cc1-c1cc(C(=O)Nc2ccc(OC)nc2)[nH]n1	nt	i	nt	nt	i
COc1cc(/C=C2\SC(=S)N(Nc3ncc(C(F)(F)F)cc3Cl)C2=O)ccc1O	i	?	i	96.6	i
CCN(C(=O)c1cc2c(=O)oc3ccc(C)cc3c2s1)c1cc(OC)ccc1OC	i	nt	i	i	i
COC(=O)/C(=C\C=C\c1ccccc1)NC(=O)c1ccccc1	-30	i	i	i	i
CCOc1ccc(NC(=O)CN(C)Cc2cc(=O)n3c(-c4ccccc4)csc3n2)cc1OCC	i	i	i	i	i
CC(C)(C)n1nnnc1C(c1cccnc1)N1CCN(c2ccccc2)CC1 (stereo unspecified)	i	i	i	i	i
CSc1nnc(-c2ccccc2N=Cc2c(C)[nH]n(-c3ccccc3)c2=O)c(=O)[nH]1	-33.0	i	i	i	i
O=C1OC(CO)CN1Cc1ccccc1 (stereo unspecified)	-40	i	i	i	i
Cc1cccc(-n2c(=S)[nH]c3nc4c(cc3c2=O)COC(C)(C)C4)c1	i	i	i	i	i
